# TGFb inhibitor – TGF-b pathway inhibition. Potency, µM (top dose mostly 46.1 µM), without a hit: at the top dose activity, negative = inhibition, actives largely listed as inhibitors. HepG2 CAGA-GFP TGF-b/SMAD3 reporter, GFP fluorescence, 18 h; TGF-beta stimulated, 500 pg/mL final. 1.2% of 410,000 active; note: % is set by controls: 0 for no effect and ±100 for the full control effect; nearly all actives have a fitted effect of over 65% in size
#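 First, reporter cells (HEPG2 CAGA-GFP) rested 2 h at 37 degrees C. Next, compounds were pinned in and TGF-beta added to 500 pg/mL final. After 18 h, GFP was imaged per cell and summed per well.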
# HepG2 tox – HepG2 cytotoxicity, counter-screen for TGF-b inhibitors; HepG2 CAGA-GFP viability, ATP luminescence, 18 h; Potency, µM (top dose mostly 46.1 µM), for the others: top-dose activity change, negative = cytotoxicity, hits mostly cytotoxic; 0.76% of 410,000 active
#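 HepG2 CAGA-GFP cells (1000/well, DMEM with 1% FBS) received compound, then TGF-beta at 500 pg/mL final, and were incubated 18 hours at 37 degrees C. Viability was read by CellTiter-Glo luminescence. Media-only wells were set as complete cell-killing and DMSO as no toxicity.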
# RORg inh – ROR gamma (mouse) transcription inhibition | P51450 | Drosophila S2 Gal4-RORgamma UAS-luciferase reporter, 20 h | Potency, µM (doses to about 53.6 µM), for the others: at the highest dose activity change, negative = inhibition, usual class: inhibitors | 5.4% of 310,000 active | AID 2551; note: % is set by controls: 0 for no effect and ±100 for the full control effect; nearly all actives have a fitted effect of over 60% in size
# Target sequence (P51450 whole entry, looked up, the tested form may be a part): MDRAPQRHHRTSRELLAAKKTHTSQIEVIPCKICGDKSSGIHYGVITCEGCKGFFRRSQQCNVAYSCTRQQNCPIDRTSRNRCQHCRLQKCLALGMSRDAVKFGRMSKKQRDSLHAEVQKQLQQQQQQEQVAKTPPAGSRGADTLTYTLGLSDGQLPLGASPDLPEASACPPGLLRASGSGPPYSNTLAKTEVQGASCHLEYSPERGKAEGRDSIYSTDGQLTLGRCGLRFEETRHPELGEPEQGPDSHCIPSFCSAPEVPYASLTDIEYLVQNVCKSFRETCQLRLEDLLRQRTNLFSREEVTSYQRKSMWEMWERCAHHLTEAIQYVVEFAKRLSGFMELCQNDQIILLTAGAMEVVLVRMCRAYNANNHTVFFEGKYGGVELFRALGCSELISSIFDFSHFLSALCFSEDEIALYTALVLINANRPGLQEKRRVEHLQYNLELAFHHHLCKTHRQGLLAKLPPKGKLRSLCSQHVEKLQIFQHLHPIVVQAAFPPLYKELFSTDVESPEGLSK
#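 Luminescence from a UAS-regulated Photinus luciferase reporter in stably transfected Drosophila Schneider cells is measured; decreased signal marks ROR gamma inhibition. Fusion expression is induced by 700 uM copper sulfate for 20 hr.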
# ATXN2 expr inh – inhibitors of ATXN2 expression | HEK-293 ATXN2-luciferase reporter, luminescence, 24 h | Potency, µM (highest dose often 57 µM), for the others: at the highest dose activity change, negative = inhibition, usual class: inhibitors | 0.72% of 360,000 active | AID 1745845; note: % is set by controls: 0 for no effect and ±100 for the full control effect; nearly all actives have a fitted effect of over 55% in size
#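 qHTS (up to 57 uM final) was run with 24 h compound exposure of reporter cells at 37 °C. Each well was multiplexed: SteadyGlo luminescence measured ATXN2-luciferase expression after a fluorogenic Gly-Phe-AFC viability readout (25 uM final).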
# VP16 counter – Gal4-VP16 reporter inhibition counter-screen; 3.5% of 310,000 active; Potency, µM (titrated, usually from 53.6 µM), inactives show top-dose activity, negative = inhibition, hits mostly inhibitors; Drosophila S2 Gal4-VP16 UAS-luciferase, luminescence, 20 h;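 note: Gal4-VP16 expression switched on by copper sulfate through the metallothionein promoter; % is set by controls: 0 for no effect and ±100 for the full control effect; nearly all actives have a fitted effect of over 50% in size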
# ATXN viability – cell viability loss in ATXN counter-screen. 0.49% of 400,000 active. S2 cells (HEK-293 line with an ATXN2-luciferase reporter) viability, CellTiter-Fluor protease fluorescence, 24 h. Potency, µM (doses to about 56.7 µM), actives largely listed as cytotoxic; note: nearly all actives have a fitted effect of over 40% in size
# Numbers without * were called inactive; i = inactive; ? = inconclusive; · = no result shown; [ ] = remark or other dose. Sampled rows, rich in hits. Any-hit rate of the full collection: about 6.3%. Calls come from the whole dose curve; as a rule, active = well fitted curve in the direction sought with a large enough effect; inconclusive = small, poorly fitted or top-dose-only effect, or another doubt; inactive = no such curve, though single readings can be large; an effect the other way counts as inactive or inconclusive. Potency is the fitted concentration of half-maximal effect.
SMILES,TGFb inhibitor,HepG2 tox,RORg inh,ATXN2 expr inh,VP16 counter,ATXN viability
COCCN(C(=S)Nc1ccc(C)c(C)c1)C(C)c1ccco1 (stereo not drawn),?,-32%,4.5µM*,·,?,i
Cc1cc(OCn2ccc(C(=O)O)n2)ccc1Cl,16%,6%,?,1%,16µM*,i
CCN(CC)c1ccc(NC(=O)CN(C)S(=O)(=O)c2cccc3nsnc23)c(C)c1,-12%,-26%,·,·,·,·
CN(c1ccccc1)S(=O)(=O)c1ccc(Cl)c(C(=O)Nc2nc3ccccc3[nH]2)c1,0%,5%,4µM*,-12%,7.1µM*,i
Cc1ccc(NC(=S)N2CCN(Cc3ccccc3)CC2)cc1,11%,1%,7.9µM*,4%,-1%,i
C[C@@H]1CN([C@H](C)CO)S(=O)(=O)c2ccc(Br)cc2O[C@H]1CN(C)C(=O)Nc1ccc(F)cc1,1%,-4%,·,-1%,·,?
CNS(=O)(=O)c1cn(CC(=O)Nc2cccc(C(F)(F)F)c2)cc1S(=O)(=O)NC,-20%,-9%,·,·,·,·
COc1ccc(C(=O)NC(=S)N2CCN(c3ccccc3OC)CC2)cc1,-4%,-5%,2µM*,-3%,?,i
Cc1ccccc1C1N(c2nccs2)C(=O)C2CCCN21 (stereo not drawn),13%,-1%,?,-2%,?,i
CC(C)c1ccc(OCCCCCN2CCOCC2)cc1,-6%,-36%,13%,18%,-12%,i
COc1ccc(OCCn2c(=N)n(CCO)c3ccccc32)cc1,-10%,-25%,6%,-17%,4%,i
NC(=S)N=Nc1c(O)n(CC(=O)Nc2ccccc2)c2ccccc12,3%,1%,?,7%,-15%,i
CC(=O)c1ccc(NC(=O)c2sc(-n3nc(C)c(Cc4ccc5c(c4)OCO5)c3C)nc2C)cc1,?,-1%,·,·,·,·
Cc1ccc(NC(=O)C(=O)Nc2ccccn2)cc1,4%,-46%,6.3µM*,?,5.6µM*,i
Cc1ccccc1C1=NC(C(F)(F)F)(C(F)(F)F)c2c(n(C)c(=O)n(C)c2=O)N1,-13%,-18%,22%,-10%,-1%,i
CCc1ccc(OC(C)C(=O)Nc2c(C(=O)c3ccccc3)oc3ccccc23)cc1 (stereo not drawn),13%,-11%,·,-10%,·,i
COc1ccccc1NC(=S)N1CCCc2ccccc21,14%,2%,2.8µM*,-6%,-10%,?
O=C(CSc1nnnn1-c1cccc(Cl)c1)Nc1ccc2c(c1)CCC2,·,·,?,·,8.9µM*,·
CCCCn1c(-c2ccco2)n[nH]c1=S,0%,-5%,4.5µM*,-3%,7.1µM*,i
Cc1ccccc1NC(=O)NCc1ccc2c(c1)OCO2,6%,-2%,-21%,4%,-4%,i
C=CCn1c(O)c(C2=c3ccccc3=NC2=O)c2ccccc21,?,-81%,4.5µM*,?,4µM*,i
O=C(NCc1ccncc1)C12C[C@H]3C[C@@H](C1)CC(c1ccc(Cl)cc1)(C3)C2,·,·,·,-4%,·,·
COCc1nc2ccccc2n1Cc1cccc(C)c1,-17%,4%,13µM*,15%,2%,i
COc1cc(/C=N/NC(=S)Nc2cccc(S(=O)(=O)N(C)C)c2)cc(OC)c1O,2%,9%,3.2µM*,5%,2.8µM*,i
COc1ccc(CCNC(=O)CCNC(=O)c2ccc(Br)cc2)cc1OC,7%,5%,37%,16%,-3%,i
SMILES,TGFb inhibitor,HepG2 tox,RORg inh,ATXN2 expr inh,VP16 counter,ATXN viability
CCSC[C@H](NC(=O)[C@H](C)NC(=O)[C@@H](N)Cc1ccc(O)cc1)C(=O)N[C@@H](CC(=O)O)C(=O)N[C@H](C(=O)N[C@@H](C)C(=O)N[C@H](C(=O)N[C@@H](CSCC)C(=O)N[C@H](C(=O)N[C@H](C(=O)N[C@@H](Cc1cnc[nH]1)C(=O)N[C@@H](CCCNC(=N)N)C(=O)N[C@@H](CC(C)C)C(=O)N[C@@H](C)C(=O)NCC(=O)N[C@@H](CC(C)C)C(=O)N[C@@H](CC(C)C)C(=O)N[C@@H](CO)C(=O)N[C@@H](CCCNC(=N)N)C(=O)N[C@@H](CO)C(=O)NCC(=O)NCC(=O)N[C@H](C(=O)N[C@H](C(=O)N[C@@H](CCCCN)C(=O)N[C@@H](CC(N)=O)C(=O)N[C@@H](CC(N)=O)C(=O)N[C@@H](Cc1ccccc1)C(=O)N[C@H](C(=O)N1CCC[C@H]1C(=O)N[C@H](C(=O)N[C@@H](CC(N)=O)C(=O)N[C@H](C(=O)NCC(=O)N[C@@H](CO)C(=O)N[C@@H](CCCCN)C(=O)N[C@@H](C)C(=O)N[C@@H](Cc1ccccc1)C(N)=O)C(C)C)[C@@H](C)O)C(C)C)C(C)C)C(C)C)[C@@H](C)O)C(C)C)[C@@H](C)O)[C@@H](C)O,·,·,-3%,·,2%,·
C[C@@H](O)[C@H]1C(=O)N2C(C(=O)O)=C([C@H]3CCCO3)S[C@H]12,·,·,·,2%,·,i
O=C(OCC#CCSc1nnc(-c2cccc3ccccc23)o1)c1cc2ccccc2s1,·,·,·,47%,·,·
O=C(O)CCn1cc(/C=C/C(=O)c2ccc(Cl)cc2)c(-c2ccc(Br)cc2)n1,?,16µM*,7.1µM*,?,?,i
CCOC(=O)CNC(c1ccccc1)c1cc(Br)ccc1NC(=O)CCN1CCOCC1 (stereo not drawn),?,13µM*,?,·,8.9µM*,?
CCOc1ccc(NC(=S)Nc2cc(-c3ccccc3)[nH]n2)cc1,-23%,-23%,1.8µM*,25%,3.5µM*,i
COc1ccc(Br)cc1C(=O)Nc1ccc2oc(-c3cccnc3)nc2c1,-11%,2%,·,-12%,·,i
COc1cc(NC(=O)Cc2ccccc2)cc(OC)c1,-13%,-19%,6%,1%,2%,i
O=C(CSc1nnc(CNC(=O)c2ccco2)o1)Nc1ccccc1,-15%,5%,5%,2%,9%,i
COc1ccc(C(=O)CC(=O)C(=O)Nc2c(C)cccc2C)cc1,-19%,-5%,6.3µM*,·,5.6µM*,i
Cc1nnc(SC(C)C(=O)N2CCc3ccccc32)s1 (stereo not drawn),9%,9%,21%,4%,-5%,i
COc1ccc(C(=O)/C=C/C(=O)N(CC(=O)NC2CCCCC2)Cc2ccccc2OC)c(O)c1,?,-13%,?,21µM*,?,·
O=C(c1ccc([N+](=O)[O-])s1)N1CCN(c2ccccn2)CC1,?,-29%,-26%,-33%,-5%,i
COc1cccc(NC(=O)Cn2c(=O)n(CCc3ccc(OC)c(OC)c3)c(=O)c3ccccc32)c1,?,-32%,·,5%,·,i
Cc1cccc(Nc2nc(-c3ccc(F)c(C)c3)cs2)n1,0%,-1%,-38%,64%,?,?
COc1ccc(-c2csc(N(CCCN(C)C)C(=O)c3cccs3)n2)cc1,-23%,10µM*,-20%,-31%,0%,?
CCN(CC)S(=O)(=O)c1ccc(O)c(NS(=O)(=O)c2ccccc2F)c1,-28%,-2%,10µM*,2%,-29%,i
O=C(Nc1nccs1)c1ccc(-c2ccc(Cl)cc2)o1,-25%,-25%,4µM*,56%,?,i
Oc1cccc2ccc(/C=C/c3c(F)cccc3Cl)nc12,?,-10%,3.2µM*,-13%,?,i

# Screening data as filed in PubChem BioAssay.
